{
  "source": "PubChem BioAssay AID652040",
  "about": "(Broad Institute, 2013)",
  "note": "Entries with a potency or affinity are not part of this list. The source made the active and inactive calls.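 Rule for the calls: active = falling luciferase signal whose fitted half-maximal concentration is at most twice the top tested dose; inconclusive = flat inhibition between 30 and 70% or a poor curve fit; inactive = the rest.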",
  "data": [
    {"experiment": "off-target signal loss in HeLa-CEM21 co-culture – HeLa F-luc CTL cells, cherry-picked, counter-screen for HIV-1 Env fusion inhibitor project, dose response (AID 652040);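 note: more negative values mean stronger loss of luciferase signal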", "conditions": "HeLa-F-luc CTL cells with CEM21, firefly luciferase counterscreen; series mostly up to 35 µM", "values": [
      {"smiles": "O=C1COc2ccc(-c3csc(=Nc4ccc(OC(F)F)cc4)n3CC3CCCO3)cc2N1", "note": "(stereo not given)", "outcome": "inactive"},
      {"smiles": "Cc1ccc(Cn2nnnc2CN2CCC(c3nc4ccc(Cl)cc4[nH]3)CC2)cc1", "outcome": "inactive"},
      {"smiles": "O=C(CC1C(=O)NCCN1Cc1cccc(F)c1)NC1CCCCC1", "note": "(stereo not given)", "outcome": "inactive"},
      {"smiles": "CCCCCCCn1c2c(c(=N)c3c1CCC3)CCCC2", "outcome": "inactive"},
      {"smiles": "COc1ccccc1CN(C)C(=O)CN1CCN(C(=O)c2cccs2)CC1", "outcome": "inactive"},
      {"smiles": "CCOC(=O)[C@@H]1[C@H]2COc3cc(OC)ccc3[C@H]2N2C(=O)N(c3cccc(F)c3)C(=O)[C@@]12C", "outcome": "inactive"},
      {"smiles": "Cc1cc(Cl)c(S(=O)(=O)N2CCCC2)cc1OCC(=O)NC1CCCCC1", "outcome": "inactive"},
      {"smiles": "O=C(Cc1ccc(Cl)cc1Cl)Nc1ccncc1", "outcome": "inactive"},
      {"smiles": "O=C(Nc1ccc(S(=O)(=O)N2CCN(Cc3ccccc3)CC2)cc1)c1cnccn1", "outcome": "inactive"},
      {"smiles": "CS(=O)(=O)N1CCN(c2ccccc2NC(=O)C(c2ccccc2)c2ccccc2)CC1", "outcome": "inactive"},
      {"smiles": "O=C(NNC(=O)C(c1ccccc1)c1ccccc1)c1ccccn1", "outcome": "inactive"},
      {"smiles": "Cc1onc(-c2ccccc2)c1C(=O)Nc1ccc(Br)cc1Cl", "outcome": "inactive"},
      {"smiles": "CN1C(=O)C2(c3ccccc31)N(C)CC(c1ccccc1)C21SC(=S)N(Cc2ccco2)C1=O", "note": "(stereo not given)", "outcome": "inactive"},
      {"smiles": "CC(=O)Nc1ccc(C(=O)OCC(=O)NC(=O)NCc2ccccc2)cc1", "outcome": "inactive"},
      {"smiles": "Nc1c(S(=O)(=O)c2ccccc2)cnc2c(-c3ccc(F)cc3)cnn12", "outcome": "inactive"},
      {"smiles": "Cc1nc2ccc(NC(=O)c3cc(S(=O)(=O)N(C)c4ccccc4)ccc3Cl)cc2s1", "outcome": "inactive"},
      {"smiles": "NC(=S)c1ccc(OCCCc2ccccc2)cc1", "outcome": "inactive"},
      {"smiles": "O=C(Nc1nc(COc2ccccc2)cs1)C12CC3CC(CC(C3)C1)C2", "outcome": "inactive"},
      {"smiles": "c1ccc2c(c1)ncn2CCCCOc1ccc2c(c1)CCC2", "outcome": "inactive"},
      {"smiles": "CC(=O)C1=C(C)NC(=S)NC1c1ccccc1", "note": "(stereo not given)", "outcome": "inactive"},
      {"smiles": "O=C(Nc1cccc(C(F)(F)F)c1)c1ccc(Cn2cc(Br)cn2)o1", "outcome": "inactive"},
      {"smiles": "CC(OC(=O)c1ccc(NC(=O)CC#N)cc1)C(=O)NCCC1=CCCCC1", "note": "(stereo not given)", "outcome": "inactive"},
      {"smiles": "Cc1ccc(-c2nnc(N3CCN(C(=O)COc4ccccc4)CC3)c3ccccc23)cc1", "outcome": "inactive"},
      {"smiles": "O=C(Nc1cc2c3c(c1)CC(=O)N3CCC2)c1ccc(Cl)cc1", "outcome": "inactive"},
      {"smiles": "CCOc1ccc(NC2c3ccccc3C(=O)N2Cc2ccco2)cc1", "note": "(stereo not given)", "outcome": "inactive"},
      {"smiles": "COc1ccc(Nc2ncc(C(=O)N3CCN(c4ccc(F)cc4)CC3)c3ccccc23)cc1", "outcome": "inactive"},
      {"smiles": "Clc1ccc2c(c1)C1=C(C(c3ccncc3)O2)C(c2ccc(Br)cc2)n2ncnc2N1", "note": "(stereo not given)", "outcome": "inactive"},
      {"smiles": "Cc1oc(-c2ccccc2F)nc1CN1CCC(C(=O)NCCC2=CCCCC2)CC1", "outcome": "inactive"},
      {"smiles": "COc1ccc(OC)c(NC(=O)COc2ccc3c(c2)CCC3)c1", "outcome": "inactive"},
      {"smiles": "O=c1c2ccccc2nnn1CSc1nnc(COc2ccc(Cl)cc2)n1Cc1ccco1", "outcome": "inactive"},
      {"smiles": "COc1ccccc1N/C(N)=N/c1nc(CSc2ccc(C)cc2)cc(=O)[nH]1", "outcome": "inactive"},
      {"smiles": "Cc1ccc(C2CC(=O)c3cnc(N4CCc5ccccc5C4)nc3C2)cc1", "note": "(stereo not given)", "outcome": "inactive"},
      {"smiles": "COCc1[nH]nc2c1C(c1ccc(F)cc1)N(Cc1ccccc1)C2=O", "note": "(stereo not given)", "outcome": "inactive"},
      {"smiles": "C[C@@H]1CN([C@H](C)CO)S(=O)(=O)c2ccc(C#Cc3cccc(F)c3)cc2O[C@@H]1CN(C)C(=O)CN1CCOCC1", "outcome": "inactive"},
      {"smiles": "O=C(CN1CCN(Cc2ccc(Cl)cc2)C1=O)NCCCN1CCN(c2ccc(F)cc2)CC1", "outcome": "inactive"},
      {"smiles": "CCN1CCN(S(=O)(=O)c2ccc(Cl)c(C(=O)Nc3ccccc3N3CCCC3)c2)CC1", "outcome": "inactive"},
      {"smiles": "COc1ccc(N2CCn3c2nc2c3c(=O)n(CCCc3ccccc3)c(=O)n2C)c(OC)c1", "outcome": "inactive"},
      {"smiles": "Cc1nc2ccc(NC(=O)c3ccc(Cl)c(S(=O)(=O)N(C)c4ccccc4)c3)cc2s1", "outcome": "inactive"},
      {"smiles": "CN1CC(c2ccccc2)C2(SC(=S)N(Cc3ccco3)C2=O)C12C(=O)Nc1ccccc12", "note": "(stereo not given)", "outcome": "inactive"},
      {"smiles": "Cn1c(=O)c2c(nc(NCCc3ccccc3)n2Cc2ccccc2)n(C)c1=O", "outcome": "inactive"}
    ]}
  ]
}
